Assay in all cases: DAPPL (digital affinity profiling via proximity ligation, sequencing); 10 mM Tris-HCl pH 7.5, 50 mM NaCl, 1 mM DTT, 4% glycerol, room temperature, 30 min; GST-TFs on glutathione beads, 16-mer random dsDNA library, 0.1% formaldehyde crosslink after washing; high values mean tight binding
One test has as its target T1, FEV (Homo sapiens, UniProt Q99581 1-238).
T1 sequence: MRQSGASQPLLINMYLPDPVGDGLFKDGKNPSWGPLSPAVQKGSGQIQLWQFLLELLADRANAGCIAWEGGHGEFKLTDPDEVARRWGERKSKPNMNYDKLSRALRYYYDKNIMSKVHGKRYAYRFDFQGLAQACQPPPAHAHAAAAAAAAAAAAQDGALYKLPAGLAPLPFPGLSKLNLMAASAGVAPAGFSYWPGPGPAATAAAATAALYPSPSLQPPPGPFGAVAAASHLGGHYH
Conditions: protein: recombinant; tags: N-terminal GST; dsDNA, one strand shown. In a few lines:
(§1)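 Binding signal is each hexamer's read frequency for a factor divided by its frequency in the tag-only sample. The factors were GST-fused human transcription factors from yeast, captured on glutathione beads, DNA-barcoded and pooled with that sample. Pools were incubated with 200 nmole of a random double-stranded 16-mer DNA library in Tris/NaCl/DTT/glycerol buffer at room temperature for 30 min, then washed, crosslinked with 0.1% formaldehyde, proximity-ligated with BsaI/T4 ligase (1 h, 37 °C), PCR-amplified and sequenced on an Illumina NextSeq500.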

In another test the target is ETV5 (Homo sapiens, UniProt P41161 1-510). Conditions: protein: recombinant; tags: N-terminal GST; dsDNA, one strand shown. In a few lines: as §1
ETV5, sequence (P41161 whole entry): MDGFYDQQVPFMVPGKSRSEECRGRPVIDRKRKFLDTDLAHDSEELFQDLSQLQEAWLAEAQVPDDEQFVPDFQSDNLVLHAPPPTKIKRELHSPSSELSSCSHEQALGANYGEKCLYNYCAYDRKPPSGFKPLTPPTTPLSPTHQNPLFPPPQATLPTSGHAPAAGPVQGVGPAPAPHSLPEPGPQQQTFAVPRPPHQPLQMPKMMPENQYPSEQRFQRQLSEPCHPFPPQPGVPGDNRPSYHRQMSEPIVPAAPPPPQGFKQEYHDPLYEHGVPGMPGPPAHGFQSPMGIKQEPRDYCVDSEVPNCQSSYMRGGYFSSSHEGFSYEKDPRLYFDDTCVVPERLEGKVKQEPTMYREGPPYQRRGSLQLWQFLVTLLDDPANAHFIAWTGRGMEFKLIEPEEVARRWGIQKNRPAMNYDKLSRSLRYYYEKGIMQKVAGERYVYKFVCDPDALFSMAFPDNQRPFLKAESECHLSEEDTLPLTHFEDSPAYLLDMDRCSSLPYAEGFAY
A further test deals with HSF1 (Homo sapiens, UniProt Q00613 1-529). Conditions: protein: recombinant; tags: N-terminal GST; chain copies: 3; dsDNA, one strand shown. In a few lines: as §1
HSF1, sequence (Q00613 whole entry): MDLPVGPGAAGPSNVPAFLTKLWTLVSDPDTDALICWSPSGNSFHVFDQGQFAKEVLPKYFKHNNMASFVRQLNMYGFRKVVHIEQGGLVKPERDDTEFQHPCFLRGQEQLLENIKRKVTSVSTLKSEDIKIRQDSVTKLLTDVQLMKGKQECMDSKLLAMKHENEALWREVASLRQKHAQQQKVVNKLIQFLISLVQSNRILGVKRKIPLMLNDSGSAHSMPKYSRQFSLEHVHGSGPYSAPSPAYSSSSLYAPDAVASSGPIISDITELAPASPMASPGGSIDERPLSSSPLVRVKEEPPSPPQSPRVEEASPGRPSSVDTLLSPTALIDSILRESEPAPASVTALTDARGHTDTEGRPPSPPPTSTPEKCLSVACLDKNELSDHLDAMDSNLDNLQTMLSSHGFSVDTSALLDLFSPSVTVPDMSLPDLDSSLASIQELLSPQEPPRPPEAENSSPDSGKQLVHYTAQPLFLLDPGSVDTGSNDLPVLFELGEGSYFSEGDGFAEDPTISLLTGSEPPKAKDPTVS
For the next test, the target named is T2, SPIC (Homo sapiens, UniProt Q8N5J4 1-248).
T2 sequence: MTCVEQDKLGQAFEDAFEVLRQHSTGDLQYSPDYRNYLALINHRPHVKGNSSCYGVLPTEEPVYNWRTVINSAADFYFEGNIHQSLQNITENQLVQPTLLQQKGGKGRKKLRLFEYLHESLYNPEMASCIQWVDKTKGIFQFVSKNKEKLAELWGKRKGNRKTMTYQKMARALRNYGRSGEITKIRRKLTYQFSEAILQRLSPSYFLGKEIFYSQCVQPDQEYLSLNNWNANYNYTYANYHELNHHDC
Conditions: protein: recombinant; tags: N-terminal GST; dsDNA, one strand shown. In a few lines: as §1

The target in a further test is ELF4 (Homo sapiens, UniProt Q99607 1-663). Conditions: protein: recombinant; tags: N-terminal GST; dsDNA, one strand shown. In a few lines:
as §1

The target in another test is T3, ELK4 (Homo sapiens, UniProt P28324-2 1-405).
T3 sequence: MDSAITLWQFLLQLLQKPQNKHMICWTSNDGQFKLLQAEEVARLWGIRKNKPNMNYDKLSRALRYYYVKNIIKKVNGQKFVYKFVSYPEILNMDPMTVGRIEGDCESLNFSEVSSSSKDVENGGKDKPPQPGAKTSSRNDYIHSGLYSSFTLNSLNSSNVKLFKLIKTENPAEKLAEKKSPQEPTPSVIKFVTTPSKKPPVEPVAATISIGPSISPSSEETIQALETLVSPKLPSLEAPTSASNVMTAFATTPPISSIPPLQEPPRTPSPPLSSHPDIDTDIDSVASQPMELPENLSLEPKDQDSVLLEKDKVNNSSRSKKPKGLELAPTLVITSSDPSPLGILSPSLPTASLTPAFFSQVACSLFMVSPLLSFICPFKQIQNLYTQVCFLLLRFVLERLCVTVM
Conditions: protein: recombinant; tags: N-terminal GST; dsDNA, one strand shown. In a few lines:
as §1

The next test has as its target T4, ETV2 (Homo sapiens, UniProt O00321 1-342).
T4 sequence: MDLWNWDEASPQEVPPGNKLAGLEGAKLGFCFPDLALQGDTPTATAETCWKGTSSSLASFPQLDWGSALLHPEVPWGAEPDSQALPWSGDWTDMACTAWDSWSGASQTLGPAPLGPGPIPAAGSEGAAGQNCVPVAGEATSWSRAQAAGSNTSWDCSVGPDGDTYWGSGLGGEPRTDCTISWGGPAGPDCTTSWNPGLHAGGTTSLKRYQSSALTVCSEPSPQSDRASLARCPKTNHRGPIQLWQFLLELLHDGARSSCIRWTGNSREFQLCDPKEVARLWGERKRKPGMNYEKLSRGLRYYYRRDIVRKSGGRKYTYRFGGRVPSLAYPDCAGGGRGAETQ
Conditions: protein: recombinant; tags: N-terminal GST; dsDNA, one strand shown. In a few lines: as §1

A further test has as its target T5, ELF3 (Homo sapiens, UniProt P78545 1-371).
T5 sequence: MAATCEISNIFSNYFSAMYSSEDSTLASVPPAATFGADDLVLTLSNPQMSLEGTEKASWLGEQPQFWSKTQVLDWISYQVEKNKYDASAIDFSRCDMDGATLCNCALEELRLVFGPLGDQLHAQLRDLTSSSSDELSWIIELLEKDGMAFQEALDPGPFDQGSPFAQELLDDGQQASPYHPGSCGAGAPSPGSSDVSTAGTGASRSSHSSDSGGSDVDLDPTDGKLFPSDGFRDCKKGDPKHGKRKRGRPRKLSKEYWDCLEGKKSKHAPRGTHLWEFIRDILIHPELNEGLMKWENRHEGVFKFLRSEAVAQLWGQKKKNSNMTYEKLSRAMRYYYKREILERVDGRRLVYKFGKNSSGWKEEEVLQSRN
Conditions: protein: recombinant; tags: N-terminal GST; dsDNA, one strand shown. In a few lines:
as §1

Another test has as its target CRX (Homo sapiens, UniProt O43186 1-299). Conditions: protein: recombinant; tags: N-terminal GST; dsDNA, one strand shown. In a few lines:
as §1

The target of a further test is ETV1 (Homo sapiens, UniProt P50549 1-477). Conditions: protein: recombinant; tags: N-terminal GST; dsDNA, one strand shown. In a few lines: as §1
ETV1, sequence (P50549 whole entry): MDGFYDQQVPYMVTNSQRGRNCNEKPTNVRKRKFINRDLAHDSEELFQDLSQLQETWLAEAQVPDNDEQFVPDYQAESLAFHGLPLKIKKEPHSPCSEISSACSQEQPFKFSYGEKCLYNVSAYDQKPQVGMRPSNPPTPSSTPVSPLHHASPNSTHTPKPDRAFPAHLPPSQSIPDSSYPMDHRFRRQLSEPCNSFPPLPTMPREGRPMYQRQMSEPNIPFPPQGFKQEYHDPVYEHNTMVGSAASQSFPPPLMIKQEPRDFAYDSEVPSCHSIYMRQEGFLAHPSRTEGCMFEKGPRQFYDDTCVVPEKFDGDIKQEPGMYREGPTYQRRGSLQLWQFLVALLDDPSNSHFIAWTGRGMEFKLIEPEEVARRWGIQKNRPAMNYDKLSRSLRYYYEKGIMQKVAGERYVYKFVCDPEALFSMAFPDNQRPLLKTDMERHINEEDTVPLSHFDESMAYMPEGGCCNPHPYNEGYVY
In a further test the target is T6, ERF (Homo sapiens, UniProt P50548 1-548).
T6 sequence: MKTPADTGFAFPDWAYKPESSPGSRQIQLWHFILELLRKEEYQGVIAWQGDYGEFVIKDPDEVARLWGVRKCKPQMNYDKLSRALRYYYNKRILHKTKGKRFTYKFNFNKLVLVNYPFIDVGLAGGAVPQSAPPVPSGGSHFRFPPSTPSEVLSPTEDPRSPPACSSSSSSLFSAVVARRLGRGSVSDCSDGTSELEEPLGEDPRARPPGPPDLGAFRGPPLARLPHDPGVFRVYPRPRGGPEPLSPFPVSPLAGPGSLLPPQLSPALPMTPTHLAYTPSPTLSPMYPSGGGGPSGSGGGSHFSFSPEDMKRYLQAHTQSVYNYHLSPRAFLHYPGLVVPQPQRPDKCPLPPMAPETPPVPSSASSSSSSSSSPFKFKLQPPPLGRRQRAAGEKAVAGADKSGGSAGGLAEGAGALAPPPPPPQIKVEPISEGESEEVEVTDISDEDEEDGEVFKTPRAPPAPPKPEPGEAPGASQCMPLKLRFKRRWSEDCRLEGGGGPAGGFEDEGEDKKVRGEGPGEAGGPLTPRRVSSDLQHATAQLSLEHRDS
Conditions: protein: recombinant; tags: N-terminal GST; dsDNA, one strand shown. In a few lines:
as §1

The target in another test is T7, ETV3L (Homo sapiens, UniProt Q6ZN32 1-361).
T7 sequence: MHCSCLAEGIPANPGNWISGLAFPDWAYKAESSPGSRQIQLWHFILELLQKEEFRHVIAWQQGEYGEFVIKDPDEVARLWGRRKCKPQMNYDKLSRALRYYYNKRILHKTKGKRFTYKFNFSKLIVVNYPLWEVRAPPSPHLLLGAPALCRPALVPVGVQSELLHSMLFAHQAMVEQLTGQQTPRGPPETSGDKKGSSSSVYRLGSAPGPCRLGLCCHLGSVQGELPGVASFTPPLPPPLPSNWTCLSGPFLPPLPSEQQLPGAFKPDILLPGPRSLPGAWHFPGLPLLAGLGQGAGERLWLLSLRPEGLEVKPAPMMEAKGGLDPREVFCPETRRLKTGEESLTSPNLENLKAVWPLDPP
Conditions: protein: recombinant; tags: N-terminal GST; dsDNA, one strand shown. In a few lines: as §1

The target in the next test is T8, ETS2 (Homo sapiens, UniProt P15036 1-469).
T8 sequence: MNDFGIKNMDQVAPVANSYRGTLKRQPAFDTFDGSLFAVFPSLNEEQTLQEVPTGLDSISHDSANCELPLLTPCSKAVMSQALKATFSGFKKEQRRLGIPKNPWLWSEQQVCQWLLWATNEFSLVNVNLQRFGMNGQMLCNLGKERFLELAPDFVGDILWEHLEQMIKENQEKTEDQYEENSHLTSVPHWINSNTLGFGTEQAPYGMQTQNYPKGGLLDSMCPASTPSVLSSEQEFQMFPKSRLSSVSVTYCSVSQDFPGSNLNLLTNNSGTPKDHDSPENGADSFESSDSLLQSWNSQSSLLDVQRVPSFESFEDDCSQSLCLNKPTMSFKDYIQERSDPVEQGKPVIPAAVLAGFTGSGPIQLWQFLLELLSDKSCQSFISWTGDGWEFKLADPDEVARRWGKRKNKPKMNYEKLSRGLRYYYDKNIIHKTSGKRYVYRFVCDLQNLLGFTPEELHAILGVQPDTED
Conditions: protein: recombinant; tags: N-terminal GST; dsDNA, one strand shown. In a few lines:
as §1

The next test concerns the target T9, SPDEF (Homo sapiens, UniProt O95238 1-335).
T9 sequence: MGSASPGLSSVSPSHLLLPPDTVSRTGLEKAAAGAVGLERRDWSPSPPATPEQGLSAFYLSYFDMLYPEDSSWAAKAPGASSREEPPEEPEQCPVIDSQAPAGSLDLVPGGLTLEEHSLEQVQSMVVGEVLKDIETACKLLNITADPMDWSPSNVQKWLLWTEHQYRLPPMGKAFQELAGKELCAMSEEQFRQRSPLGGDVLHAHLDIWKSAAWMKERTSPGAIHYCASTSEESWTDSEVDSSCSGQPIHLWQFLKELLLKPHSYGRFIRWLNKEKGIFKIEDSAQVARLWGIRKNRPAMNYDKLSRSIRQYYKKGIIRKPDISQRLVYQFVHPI
Conditions: protein: recombinant; tags: N-terminal GST; dsDNA, one strand shown. In a few lines:
as §1

The target in a further test is T10, ETV7 (Homo sapiens, UniProt Q9Y603 1-341).
T10 sequence: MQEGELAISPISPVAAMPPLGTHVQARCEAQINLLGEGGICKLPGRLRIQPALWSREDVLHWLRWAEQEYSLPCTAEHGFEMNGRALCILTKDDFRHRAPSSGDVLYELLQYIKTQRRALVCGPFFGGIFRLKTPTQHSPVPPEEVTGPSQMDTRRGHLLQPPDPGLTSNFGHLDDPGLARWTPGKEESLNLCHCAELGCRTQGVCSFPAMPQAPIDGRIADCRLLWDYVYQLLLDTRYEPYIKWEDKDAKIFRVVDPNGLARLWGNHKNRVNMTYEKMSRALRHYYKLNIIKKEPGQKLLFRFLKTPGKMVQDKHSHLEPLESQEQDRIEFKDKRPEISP
Conditions: protein: recombinant; tags: N-terminal GST; dsDNA, one strand shown. In a few lines:
as §1

In another test the target is T11, ELF5 (Homo sapiens, UniProt Q9UKW6-2 1-255).
T11 sequence: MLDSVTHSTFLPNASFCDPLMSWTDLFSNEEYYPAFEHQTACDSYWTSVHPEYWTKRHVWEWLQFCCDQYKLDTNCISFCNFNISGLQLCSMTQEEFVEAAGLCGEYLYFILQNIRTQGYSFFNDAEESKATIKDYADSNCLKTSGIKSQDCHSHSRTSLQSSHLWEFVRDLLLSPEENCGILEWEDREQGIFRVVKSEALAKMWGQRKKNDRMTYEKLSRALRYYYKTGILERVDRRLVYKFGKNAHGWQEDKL
Conditions: protein: recombinant; tags: N-terminal GST; dsDNA, one strand shown. In a few lines:
as §1

Another test addresses T12, ETV3 (Homo sapiens, UniProt P41162-2 1-143).
T12 sequence: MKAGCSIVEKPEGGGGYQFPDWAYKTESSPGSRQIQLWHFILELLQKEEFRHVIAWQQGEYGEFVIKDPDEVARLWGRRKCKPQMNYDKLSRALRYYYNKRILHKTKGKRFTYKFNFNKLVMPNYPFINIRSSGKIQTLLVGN
Conditions: protein: recombinant; tags: N-terminal GST; dsDNA, one strand shown. In a few lines: as §1

For a further test, the target named is ETV6 (Homo sapiens, UniProt P41212 1-452). Conditions: protein: recombinant; tags: N-terminal GST; dsDNA, one strand shown. In a few lines:
as §1

CRX, sequence (O43186 whole entry): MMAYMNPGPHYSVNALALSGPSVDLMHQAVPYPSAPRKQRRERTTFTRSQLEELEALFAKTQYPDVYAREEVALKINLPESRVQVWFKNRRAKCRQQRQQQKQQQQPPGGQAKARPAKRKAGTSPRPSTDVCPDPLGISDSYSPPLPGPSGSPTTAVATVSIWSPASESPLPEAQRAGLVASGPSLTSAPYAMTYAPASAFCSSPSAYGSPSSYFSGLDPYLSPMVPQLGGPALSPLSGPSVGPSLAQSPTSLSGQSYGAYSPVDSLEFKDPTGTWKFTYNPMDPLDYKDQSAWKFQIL
ELF4, sequence (Q99607 whole entry): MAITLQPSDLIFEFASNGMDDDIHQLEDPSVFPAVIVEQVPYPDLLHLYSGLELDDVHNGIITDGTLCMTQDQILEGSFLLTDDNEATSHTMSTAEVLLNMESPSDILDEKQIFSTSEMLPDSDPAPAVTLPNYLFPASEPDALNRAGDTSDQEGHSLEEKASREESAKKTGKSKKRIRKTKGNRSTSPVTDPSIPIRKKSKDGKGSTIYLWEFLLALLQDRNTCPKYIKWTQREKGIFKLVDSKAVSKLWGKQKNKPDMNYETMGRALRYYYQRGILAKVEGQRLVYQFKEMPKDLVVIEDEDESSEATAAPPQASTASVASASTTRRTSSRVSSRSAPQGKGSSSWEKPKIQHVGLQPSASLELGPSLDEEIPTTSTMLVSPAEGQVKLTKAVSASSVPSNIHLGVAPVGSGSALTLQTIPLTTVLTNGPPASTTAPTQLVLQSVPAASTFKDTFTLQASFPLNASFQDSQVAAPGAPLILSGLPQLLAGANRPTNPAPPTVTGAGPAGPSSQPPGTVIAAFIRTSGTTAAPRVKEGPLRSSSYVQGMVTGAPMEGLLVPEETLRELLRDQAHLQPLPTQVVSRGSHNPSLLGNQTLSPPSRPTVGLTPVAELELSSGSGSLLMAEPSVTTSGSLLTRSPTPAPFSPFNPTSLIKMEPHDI
ETV6, sequence (P41212 whole entry): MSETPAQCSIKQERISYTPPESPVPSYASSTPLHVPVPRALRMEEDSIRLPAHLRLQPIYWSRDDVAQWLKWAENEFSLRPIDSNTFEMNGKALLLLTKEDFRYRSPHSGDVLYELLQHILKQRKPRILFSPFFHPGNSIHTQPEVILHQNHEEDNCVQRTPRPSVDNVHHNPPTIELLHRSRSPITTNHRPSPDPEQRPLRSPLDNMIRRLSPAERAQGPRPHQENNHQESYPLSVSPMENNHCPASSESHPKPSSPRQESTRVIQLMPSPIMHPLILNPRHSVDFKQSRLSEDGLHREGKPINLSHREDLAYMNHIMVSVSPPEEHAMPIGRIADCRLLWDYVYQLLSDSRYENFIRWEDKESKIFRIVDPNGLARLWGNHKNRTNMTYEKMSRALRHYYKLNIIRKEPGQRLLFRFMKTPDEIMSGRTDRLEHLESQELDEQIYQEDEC

AACTCC: the binding signal was 1.32 fold enrichment (6-mer frequency, TF over GST control) with FEV; 1.32 fold enrichment (6-mer frequency, TF over GST control) in the test with ETV5; 1.23 fold enrichment (6-mer frequency, TF over GST control) in the test with HSF1; 1.32 fold enrichment (6-mer frequency, TF over GST control) with SPIC; 1.3 fold enrichment (6-mer frequency, TF over GST control) in the test with ELF4; 1.13 fold enrichment (6-mer frequency, TF over GST control) in the test with ELK4. Also, the binding signal is 1.23 fold enrichment (6-mer frequency, TF over GST control) with ETV2; 1.13 fold enrichment (6-mer frequency, TF over GST control) with ELF3; 1.19 fold enrichment (6-mer frequency, TF over GST control) in the test with CRX; 1.26 fold enrichment (6-mer frequency, TF over GST control) in the test with ETV1; 1.36 fold enrichment (6-mer frequency, TF over GST control) with ERF; 1.27 fold enrichment (6-mer frequency, TF over GST control) with ETV3L. For the same sequence, the binding signal in the test with ETS2 was 1.32 fold enrichment (6-mer frequency, TF over GST control); with SPDEF, 1.33 fold enrichment (6-mer frequency, TF over GST control); with ETV7, 1.31 fold enrichment (6-mer frequency, TF over GST control); in the test with ELF5 it was 1.32 fold enrichment (6-mer frequency, TF over GST control); with ETV3, 1.34 fold enrichment (6-mer frequency, TF over GST control); with ETV6, 1.4 fold enrichment (6-mer frequency, TF over GST control).
